Paper PMC5540273 (PLoS ONE, 2017)

System: EPHB1
Conditions: concentration: 1 μM,replicates: in singlicate; n = 1
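Further: KINOMEscan kinase panel screen.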

| SMILES | %Inh |
| --- | --- |
| CCN(CC)CCOc1ccc(Nc2ncc3cc(-c4c(Cl)cccc4Cl)c(=O)n(C)c3n2)cc1 [SB-601273] | 99.8% |
| Cc1cc(C(=O)Nc2ccc(Oc3ccc4nc(NC(=O)C5CC5)cn4n3)cc2)nn1-c1ccccc1 | 18% |
| Cl.Oc1cc(-c2nc(-c3ccccc3)[nH]c2-c2ccncc2)ccc1Cl [SB-386023] | 0% |
| CNC(=O)c1ccccc1Sc1ccc2c(/C=C/c3ccccn3)n[nH]c2c1 | 0% |
| Cc1ccc2c(-c3ccncc3)c(-c3ccc(F)cc3)nn2c1.Cl [GW461484] | 0% |
| CN(C)CC(O)COc1ccc(Nc2nccc(-c3cnn4nc(N5CCOCC5)ccc34)n2)cc1 (centres unmarked) [GW767488] | 9% |
| Cl.Cl.Nc1nc(-c2ccc3c(N)n[nH]c3c2)cc(N2CCCC(NC(=O)c3ccccc3)C2)n1 (centres unmarked) [GSK2286775] | 27% |
| CCn1c(-c2nonc2N)nc2c(C#CC(C)(C)O)nc(OCCN)cc21.Cl.Cl [GSK902056] | 3% |
| CC(C)Nc1cc(-c2ccc3c(N)n[nH]c3c2)nc(N)n1 [GSK2221681] | 0% |
| Cl.Cl.NC[C@H](CC1CCCCC1)NC(=O)c1cc(Br)c(-c2ccnc3[nH]ccc23)s1 [GSK1581427] | 17% |
| Nc1nc(Nc2ccccc2)cc(-c2ccc3c(N)n[nH]c3c2)n1 [GSK2225749] | 4% |
| C[C@@H]1CCN(C(=O)CC#N)C[C@@H]1N(C)c1ncnc2[nH]ccc12 | 0% |
| C=CC(=O)Nc1cc2c(Nc3ccc(F)c(Cl)c3)ncnc2cc1OCCCN1CCOCC1 [GW781483] | 9% |
| CCN(CC)CCCCNc1ncc2cc(-c3c(Cl)cccc3Cl)c(NC(=O)NC(C)(C)C)nc2n1 | 99.9% |
| CC(C)N1C(=O)Cc2cc(Nc3ncc(C(F)(F)F)c(NCc4cccc(S(C)(=O)=O)c4)n3)ccc21 | 16% |
| Cl.Cl.NC[C@H](Cc1ccc(C(F)(F)F)cc1)NC(=O)c1cc(Br)c(-c2ccnc3[nH]ccc23)s1 [GSK1487252] | 12% |
| Cc1n[nH]c2ccc(-c3cc(OC[C@@H](N)Cc4ccccc4)cnc3-c3ccoc3)cc12.O=C(O)C(F)(F)F.O=C(O)C(F)(F)F [GSK507358] | 0% |
| Cc1cc2cn[nH]c2cc1-c1cccc2c(N)c(C(N)=O)nnc12 | 15% |
| COc1ccc(C[C@@H](CN)NC(=O)c2cc(Br)c(-c3ccnc4[nH]ccc34)s2)cc1.Cl.Cl [GSK1389063] | 19% |
| O=C(NCCNc1ccnc(NCc2ccc(F)cc2)n1)c1cc2ccccc2s1 [GSK1379944] | 6% |
| C[C@H]1Oc2cc(cnc2N)-c2c(nn(C)c2C#N)CN(C)C(=O)c2ccc(F)cc21 | 27% |
| O=C(NCCCN1CCOC1=O)c1cnc(NCc2cc(Cl)ccc2Cl)nc1NC1CCCC1 | 8% |
| NC(=O)c1cc(-c2ccccc2)cc2c(C3CCNCC3)c[nH]c12 [GSK301362] | 26% |
| CN(C)CCOc1ccc(-c2cc(-c3c[nH]nc3-c3ccccn3)ccn2)cc1 [GW835314] | 2% |
| C[C@@H](Oc1cc(-c2cnn(C3CCNCC3)c2)cnc1N)c1c(Cl)ccc(F)c1Cl | 68% |
| Cc1occc1-c1nc(N)c(OC[C@@H](N)Cc2c[nH]c3ccccc23)cc1-c1cc2c(C)n[nH]c2cn1 [GSK1660450] | 24% |
